Reference: PubChem BioAssay (NCATS)
Records with an inconclusive call do not appear. Entries that show only a call come without a potency. Activity calls are given as the source filed them. Calls follow the shape of the dose curve; as a rule, active = well fitted inhibition curve with a large enough effect; inconclusive = small, poorly fitted or top-dose-only effect; inactive = no such curve, though single readings can be large or run the other way. *1 amine or outer side, *2 acyl side, *3 side chain or, on linkers, in order; H or OH if unused. Where a SMILES comes first, the peptide text is derived from it. [ ]: non-standard residue; d: D form. X13 = O=C(C(CC(O)CO)O[*:1])[*:2]; NMeV = CN[CH](C(=O)O)C(C)C; NMeA = CN[CH](C)C(=O)O; βAla = NCCC(=O)O

System: Zika virus NS2B-NS3 protease (linked construct)
Assay: Primary screen NINDS Rhodamine qHTS for Zika virus inhibitors (AID 1347160); also: nearly all actives have a fitted effect of over 55% in size
Settings: purified NS2B-NS3 protease, Rhodamine110 substrate fluorescence; series mostly up to 33.1 µM
Method in brief: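 Single-chain NS2B-NS3 protease, 25 nM, pH 8.0; compounds preincubated 15 min. Activity: Rhodamine110 release from 1.5 microM substrate over 15 min, room temperature, data fitted to 4-parameter Hill.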
Potency is read from the fitted curve at half-maximal effect.

Q: How did the Potency turn out when NC1=NC2(c3cc(NC(=O)c4ccc(F)cn4)ccc3F)COCC2CS1 (centres undefined) was run?
A: The Potency was “inactive”.

Q: How did the Potency turn out when COc1ccnc(CCc2nc3ncccc3[nH]2)c1 was run?
A: The Potency was “inactive”.

Q: Which Potency does the source give for CC(C)/C=C1/NC(=O)C(C(C)C)n2c1nc1c(O)cccc1c2=O (centres undefined) here?
A: Its Potency is “inactive”.

Q: CCC(C)C(=O)OC[C@H]1O[C@H](O[C@H]2O[C@H](CO)[C@@H](O)[C@H](O)[C@H]2O)[C@H](O)[C@@H](O)[C@@H]1O (some centres undefined) was tested. Which Potency did it give?
A: Its Potency is “inactive”.

Q: For CCc1nn(CCO)c(CC)c1Oc1cc(C#N)cc(C#N)c1, which Potency is on record?
A: The Potency was “inactive”.

Q: Which Potency does the source give for CCC(C)C1NC(=O)C2CCCN2C(=O)C(CC(O)CO)OC(=O)CCNC(=O)C(C)N(C)C(=O)C(C(C)C)N(C)C1=O (centres undefined) (cyclo([X13]PI[NMeV][NMeA][βAla]); configuration not given here) here?
A: Its Potency is “inactive”.

Q: How did the Potency turn out when C=C1CC[C@]2(C(=O)O[C@@H]3O[C@H](CO)[C@@H](O)[C@H](O)[C@H]3O)CC[C@]3(C)C(=CCC4[C@@]5(C)C[C@H](O)[C@@H](O[C@@H]6O[C@H](C(=O)O)[C@@H](O)[C@H](O)[C@H]6O)[C@](C)(C=O)C5CC[C@]43C)C2C1 (some centres undefined) was run?
A: The Potency was “inactive”.

Q: How did the Potency turn out when Cc1cn2cc(CC(=O)N3CCC4(CC3)CN(Cc3ccc(-n5nccn5)cc3Cl)C4)nc2s1 was run?
A: Its Potency is “inactive”.

Q: Which Potency does the source give for C=C1[C@H](OC(C)=O)[C@H]2[C@@H](OC(=O)c3ccccc3)[C@@H](C)C[C@]2(O)[C@@H](OC(C)=O)[C@H](C)/C=C/C(C)(C)C(=O)[C@H](OC(C)=O)[C@H]1OC(C)=O here?
A: The Potency was “inactive”.

Q: Which Potency does the source give for COC(=O)C[C@H]1C(C)(C)[C@H](OC(=O)C(C)C)C2CC3=C4CC(=O)O[C@@H](c5ccoc5)[C@]4(C)CCC3[C@@]1(C)C2=O (some centres undefined) here?
A: Its Potency is “inactive”.

Q: For CC(C)(O)[C@@H]1CC[C@]2(CO)[C@@H](O)CC[C@](C)(O)[C@H]2[C@@H]1O[C@@H]1O[C@H](CO)[C@@H](O)[C@H](O)[C@H]1O, which Potency is on record?
A: The Potency was “inactive”.

Q: How did the Potency turn out when CCN(CCN(C)C)C(=O)CNCc1cc(C(N)=O)ccn1 was run?
A: Its Potency is “inactive”.

Q: For COc1ccc(C2(O)c3ccccc3NC(=O)C2OC)cc1 (centres undefined), which Potency is on record?
A: The Potency was “inactive”.

Q: Which Potency does the source give for CC(=O)O[C@@H]1[C@@H](O)[C@H](C)O[C@@H](O[C@H]2[C@@H]3C=CO[C@@H](O[C@@H]4O[C@H](CO)[C@@H](O)[C@H](O)[C@H]4OC(C)=O)[C@@H]3[C@@]3(CO)O[C@@H]23)[C@@H]1OC(=O)/C=C/c1ccc(O)cc1 here?
A: Its Potency is “inactive”.

Q: With CC(=O)c1ccc(O[C@@H]2OC[C@@H](O)[C@H](O)[C@H]2O[C@]2(CO)O[C@H](CO)[C@@H](O)[C@@H]2O)c(O)c1 as the compound, how does the Potency read?
A: Its Potency is “inactive”.

Q: How did the Potency turn out when COc1cc2c(cc1O)C(c1ccc(O)cc1)C(C)C(C)C2 (centres undefined) was run?
A: Its Potency is “inactive”.

Q: Which Potency does the source give for CC(=O)OC1CC2(C)C(CCC(C)C23Cc2c(O)cc4c(c2O3)CNC4=O)C(C)(C)C1O (centres undefined) here?
A: Its Potency is “inactive”.

Q: How did the Potency turn out when COc1ccc(/C=C/C(=O)N2CCCC2)cc1 was run?
A: The Potency was “inactive”.

Q: With C=C1CCC2C(C)(C(=O)O)CCCC2(C)C1CC/C(C)=C\CO (centres undefined) as the compound, how does the Potency read?
A: The Potency was “inactive”.

Q: How did the Potency turn out when CC1=C(C(=O)OC2OC(COC3OC(CO)C(O)C(O)C3O)C(O)C(O)C2O)C(C)(C)CCC1 (centres undefined) was run?
A: The Potency was “inactive”.

Q: CC(C)(OC1OC(CO)C(O)C(O)C1O)C1CCC(O)(CO)C2CC(=O)C(C)(O)C2C1 (centres undefined) was tested. Which Potency did it give?
A: The Potency was “inactive”.

Q: Which Potency does the source give for CC(C)(O)C1CCC2(C)CCCC(C)(O)C2C1 (centres undefined) here?
A: The Potency was “inactive”.

Q: Which Potency does the source give for Cc1oc(S(=O)(=O)N2CCCCC2)cc1NC(=O)Nc1ccccc1 here?
A: The Potency was “inactive”.

Q: For C/C=C(\C)C(=O)OC[C@H]1O[C@H](O[C@H]2O[C@H](CO)[C@@H](O)[C@H](O)[C@H]2O[C@@H]2O[C@H](CO)[C@@H](O)[C@H](O)[C@H]2O)[C@H](O[C@@H]2O[C@H](CO)[C@@H](O)[C@H](O)[C@H]2O)[C@@H](O)[C@@H]1O, which Potency is on record?
A: The Potency was “inactive”.

Q: CC1OC(O[C@H]2CC[C@@]3(C)C(CC[C@]4(C)C3CC=C3C5CC(C)(C)CC[C@]5(C(=O)OC5OC(CO)C(OC6OCC(OC7OCC(O)C(O)C7O)C(O)C6O)C(O)C5O)CC[C@]34C)C2(C)C)C(O)C(O)C1OC1OC(CO)C(O)C(OC2OC(CO)C(O)C(O)C2O)C1O (some centres undefined) was tested. Which outcome did it give?
A: Its outcome is “inactive [at 10.7 µM]”.

Q: Which Potency does the source give for COc1cc(O[C@@H]2O[C@H](CO[C@H]3OC[C@](O)(CO)[C@H]3O)[C@@H](O)[C@H](O)[C@H]2O)cc(OC)c1O here?
A: Its Potency is “inactive”.

Q: O=C(c1ccc(Cl)c([N+](=O)[O-])c1)N1CCN(c2ccccc2F)CC1 was tested. Which Potency did it give?
A: Its Potency is “inactive”.

Q: Which Potency does the source give for CC(=O)O[C@@H]1CC2C(C)(C)C(=O)C=C[C@]2(C)C2CC[C@]3(C)C(=CC(=O)[C@@H]3c3ccoc3)[C@@]21C (some centres undefined) here?
A: Its Potency is “inactive”.

Q: How did the Potency turn out when C=C1CC[C@@H]2C(C)(C)CCC[C@@]2(C)[C@@H]1CC/C(=C/C(=O)OC)COC(C)=O was run?
A: Its Potency is “inactive”.

Q: How did the Potency turn out when C=CCc1ccc(O[C@@H]2O[C@H](CO)[C@@H](O)[C@H](O)[C@H]2O)c(O[C@@H]2O[C@H](CO)[C@@H](O)[C@H](O)[C@H]2O)c1 was run?
A: Its Potency is “inactive”.

Q: For CN(C)CCC[C@]1(c2ccc(F)cc2)OCc2cc(C#N)ccc21, which Potency is on record?
A: Its Potency is “inactive”.

Q: With CC1CCC2C(C(=O)O)=CC3(O)CC(C)(C)CC123 (centres undefined) as the compound, how does the Potency read?
A: Its Potency is “inactive”.

Q: With CCOc1ncc(S(=O)(=O)N2CCN(CC)CC2)cc1-c1nc2c(CC)n(CCOC)nc2c(=O)[nH]1 as the compound, how does the Potency read?
A: The Potency was “inactive”.

Q: With COc1ccc(N2CCN(CCCNC(=O)Cn3c(=O)c4cccn4c4c(C)ccnc43)CC2)cc1 as the compound, how does the Potency read?
A: Its Potency is “inactive”.

Q: Which Potency does the source give for CC(=O)OC[C@@]12C(=O)C[C@@H](C)[C@]3(C[C@@H](c4ccoc4)OC3=O)[C@H]1CC[C@H](OC(C)=O)[C@]21CO1 here?
A: The Potency was “inactive”.

Q: With CS(=O)(=O)c1ccccc1N1CCN(c2nc3c(c(=O)[nH]2)CSCC3)CC1 as the compound, how does the Potency read?
A: The Potency was “inactive”.

Q: For CC(=O)NCC1CN(c2ccc(-c3ccc(CNCc4cn[nH]n4)cc3)c(F)c2)C(=O)O1 (centres undefined), which Potency is on record?
A: Its Potency is “inactive”.

Q: Which Potency does the source give for CC(=O)NC(Cc1c[nH]c2ccccc(=O)c12)C(=O)O (centres undefined) here?
A: Its Potency is 15.8 µM (active).

Q: Cc1cc(OCCN2CCOCC2)nn1-c1ccc2ccccc2c1 was tested. Which Potency did it give?
A: Its Potency is “inactive”.
